Growth data for 39 molecules are collected here from PubChem BioAssay (NCI).

Several values for one entry are separate records, joined by “and”; a condition that tells them apart may be missing. Identical values can stand only once. This is part of a sample that, as a whole, favours compounds with a hit. Of some 83,000 tested, about 20% had one in any assay.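 Activity criterion: percent growth below 10, measured after cells in 96-well plates were exposed to a single compound concentration for 48 hours.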 Values without a mark were called inactive. Activity calls are given as the source filed them.

The test system of the assay is NCI-H522 lung. Briefly: NCI-60 one-dose screen, 48 h (100 = growth as untreated, 0 = no growth, -100 = all killed). To be noted: 10 µM unless noted.
In the case of `O=C(O)C1C2CCC1C(O)C2` (centres undefined), the growth was 87.6% and 98.6%.
The figure for `CC1=C2[C@@H](CC1)[C@]1(C)O[C@@](C3CC3)(C[C@H]1OC(=O)CO)[C@H]2OC(=O)/C=C/c1ccccc1` is 88.4%.
The figure for `CON1CCC[C@]2(C)[C@H]3CC[C@@H]4[C@H]5[C@@H](O)C(C)(C)CC[C@]5(CO)CC[C@@]4(C)[C@]3(C)CC[C@H]2C1(C)C` is 84%; for `O=C(Nc1ccccc1C(=O)N/N=C(\c1ccccc1)c1ccccn1)c1ccccc1` it is 0.831% (active).
The figure for `CNC(=O)c1cc(Oc2ccc3nc(NC(=O)Nc4ccc(C(F)(F)F)cc4)sc3c2)ccn1` is 42.4%; for `COc1cc(CO)cc2cc3ccccc3nc12` it is 96.8%; for `Cc1ccc(S(=O)(=O)OC[C@@]2(C)CC[C@]3(C)CC[C@]4(C)C(=CC[C@@H]5[C@@]6(C)CCCNC(C)(C)[C@@H]6CC[C@]54C)[C@@H]3C2)cc1` it is -81.5% (active).
For the molecule `O=C1C(c2c[nH]c3ccccc23)=C(c2coc3cc(Br)ccc23)C(=O)N1O`, the growth is 89.4%.
`Cc1ccc(Cc2cnc(NC(=O)c3cc(C)oc3C)s2)cc1`: the growth was 57.3%.
The figure for `CN(Cc1ccccc1)c1nc(Cl)c(C2CC(c3ccc4c(c3)OCO4)=NN2c2cc(Cl)cc(Cl)c2)s1` (centres undefined) is 94.2%; for `COc1ccc(/C=C/C(=O)c2cc3c(N)c(C(=O)Nc4ccccc4Cl)sc3nc2C)cc1` it is 15.4%.
In the case of `COc1ccc(/C=N/NC(=O)CN2CCN(c3cc4c(cc3F)c(=O)c(C(=O)O)cn4C3CC3)CC2)cc1O`, the growth was 80.8%.
The figure for `COc1ccc(-c2csc(NC(=O)CN3CCN(CCO)CC3)n2)cc1NS(=O)(=O)c1cccc2c(N(C)C)cccc12` is 79%; for `COc1cccc(NC(=O)c2sc3nc(C)c(C(O)c4ccccc4)cc3c2N)c1` (centres undefined) it is 0.582% (active).
The figure for `COc1ccc(N2CCN(S(=O)(=O)c3oc(-c4ccccc4)nc3C#N)CC2)cc1` is 25.2%; for `O=S(=O)(O)c1ccc(N=Nc2ccc(N=Nc3cccc4ccccc34)c(S(=O)(=O)O)c2)cc1` it is 103%.
The figure for `O=C1/C(=C/c2ccc(F)c(F)c2)CN(C(=O)C(Cl)Cl)C/C1=C\c1ccc(F)c(F)c1` is -81.8% (active); for `O=S(=O)(Nc1cc(Sc2cccc3cccnc23)c(O)c2ccccc12)c1ccc(F)cc1` it is -48.7% (active); for `COc1cc(Cl)cc(-c2nn(C(=O)NS(=O)(=O)c3ccc(Cl)cc3)cc2-c2ccncc2)c1` it is 74.3%.
For the molecule `CCN1CCN(CC(=O)Nc2nc3ccc(NCc4ccc(C)cc4)cc3s2)CC1`, the growth was 93.7%.
The figure for `COc1cc(-c2nc(SCCC(C)C)nc(Nc3ccc(F)cc3)c2C#N)cc(OC)c1OC` is 75%.
For the molecule `O=C(/C=C/c1ccc([N+](=O)[O-])cc1)c1ccccc1`, the growth is 70.4%.
The figure for `COc1cc(-c2nn(-c3cccc(NC(=O)CCN4CCN(C)CC4)c3)cc2-c2ccncc2)ccc1Cl` is -6.1% (active); for `N#CC(Cc1cccc2ccccc12)c1cc2ccccc2[nH]1` (centres undefined) it is 75.5%.
Turning to `C#CCOCC1CN(C)C(=O)O1` (centres undefined), the growth was 99.7%.
The figure for `Cc1ccc(/C=C/c2c(C(=O)/C=C/c3ccccc3)c(C)nc3ccccc23)cc1` is 11.1%; for `Cc1ccc(-c2nc(C#N)c(S(=O)(=O)N(C)C)o2)cc1` it is -0.0776% (active).
The figure for `O=C(Nc1ncc(Cc2cccc(C(F)(F)F)c2)s1)c1ccc(-n2cnnn2)cc1` is 54.5%; for `COc1c(F)cc(-n2c(C(=O)N3CC(F)C3)cc3cccnc32)cc1F` it is 91.2%.
`N=C1/C(=C2\NC3C=CC=CC3S2)C(c2ccc(Cl)cc2)C2C(=O)N(c3ccccc3)C(=S)N12` (centres undefined): the growth was 101%.
Take `COc1ccc(Cl)cc1Nc1nc(C(F)(F)F)ccc1C(=O)N/N=C/c1ccc(N(C)C)cc1`: the growth is 105%.
For the molecule `Cc1ccc(NC(=O)c2ccc(CN3CCN(C)CC3)cc2)cc1Nc1nccc(-c2cccnc2)n1`, the growth is 51.2%.
Consider `C=C1C(=O)O[C@H]2[C@H]1CC/C(COC(=O)NCCCCNC(=O)OC/C1=C/CC[C@@]3(C)O[C@H]3[C@H]3OC(=O)C(=C)[C@@H]3CC1)=C\CC[C@@]1(C)O[C@@H]21`, for which the growth is -61.4% (active).
Take `C[C@@H]1O[C@@H](O[C@H]2[C@@H](OC(=O)[C@]34CCC(C)(C)C[C@H]3C3=CC[C@@H]5[C@@]6(C)C[C@H](O)[C@H](O[C@@H]7O[C@H](CO)[C@@H](O)[C@H](O)[C@H]7O)[C@@](C)(CO)[C@@H]6CC[C@@]5(C)[C@]3(C)C[C@H]4O)OC[C@@H](O)[C@@H]2O)[C@H](O)[C@H](O[C@@H]2OC[C@@H](O)[C@H](O[C@@H]3OC[C@](O)(CO)[C@H]3O[C@@H]3OC[C@@H](O)[C@H](O)[C@H]3O)[C@H]2O)[C@H]1O[C@@H]1OC[C@](O)(CO)[C@H]1O`: the growth is 29.8%.
The figure for `NC(=O)c1c(NC(=O)/C=C/c2cccs2)sc2c1CCC(=O)C2` is -4.08% (active); for `CC1=CC(C)(C)NC(=S)N1c1ccc(Cl)cc1` it is 93.7% and 92.4%.
As for `Cc1cc(N2CCCCC2)nc(NCc2cc(Nc3ccnc4cc(Cl)ccc34)ccc2F)n1`, the growth was -57.9% (active).
The figure for `CCCCCCCC/C=C\CCCCCCCCOc1ccccc1CC(=O)NCC[N+]1(C)CCOCC1` is 51%.
Consider `COc1nc2ccc(C)cc2cc1/C=[N+](\[O-])c1ccccc1`, for which the growth was 84.6%.
